The record followed here is PubChem BioAssay AID1508600 (Functional Genomics Laboratory (NCATS/FGL), 2020).

The campaign covered roughly 53,000 sequences. About 3,700 (7%) were called active.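 The calls were made as follows: active = gene knockdowns whose robust z-score for IL-1 alpha signal is at least 2 or at most -2, so actives lie on both sides; inactive = the rest.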 This excerpt belongs to a sample that is enriched for actives.

This assay in a line: Components of the Cytosolic LPS Sensing Pathway: Gene Identification via Genome-wide siRNA Screen.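 Also: robust z of the log signal after scaling to non-targeting control siRNA wells of the plate.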 To be noted: RAW264.7 macrophages, IL-1a HTRF, actives lie on both sides, screened at 100 nM (by protocol), cells primed 5 h with Pam3CSK4 first. The method, boiled down: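 Using IL-1a HTRF as read-out, the screen measured release from RAW264.7 cells after 48h siRNA knockdown (100 nM), 5 h Pam3CSK4 priming and 24 h cytosolic LipidA. Values were expressed relative to negative-control wells as robust z-scores.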
In general terms: In TR-FRET formats the signal depends on donor and acceptor labels being close together.
GACACUGUCAAAUUAUGGATT against Vmn1r74: the z-score was -0.581 (inactive).
As for GGUCAUCCUCAAGAUGAAGTT against Zfp819, the figure is -2.82 (active); as for GGACUUGAAAGAUAAAUAGTT against Crx, 0.163 (inactive).
With GGACUCGUUCCACUAUCAUTT against Naa20 the figure was 0.33 (inactive).
As for GCAUUUGGAAUUUACCAUGTT against Wdr47, the figure is 1.13 (inactive); as for GGAAGAUGACAGUGCUGUATT against Utp25, -0.868 (inactive); as for GGACUGACUGGCUUCAUUGTT against Atl2, -2.52 (active).
As to GGAACUGGACAAGGACGAUTT against Arhgdia, the z-score was 1.17 (inactive).
With GCUCGAGUGUAAGAUCUGUTT against Rnf182 the figure was 0.355 (inactive); with GCUGAGGCAAUUUCAACUUTT against Ctla4, 0.169 (inactive).
As for GGGAUCAAUUUUGAAGAAUTT against Jmjd4, the figure is -0.398 (inactive); as for CGCUGCUAAGAAUCAUCUATT against Ednrb, 0.287 (inactive).
With GGAGAACAACAAAGACAAGTT against Hoxb8 the figure was 2.69 (active); with GCCUUGAAAUGUCUGUAGCTT against Nkiras1, 0.981 (inactive).
As for GGACAUUUCUAUGUCUUUGTT against Cpt2, the z-score was 3.35 (active).
In the case of GGUAAUUGAGUUUGACGAUTT against Ptprf, the z-score is 0.585 (inactive).
With GGAAGGAAAACCUUUCAACTT against Cyp2j6 the figure was 0.975 (inactive).
With GGCUAACACUUAAAUUAGCTT against Atoh8 the figure was 0.00248 (inactive); with CCAUCAAGCGAUUUGUGGUTT against Rnf103, -0.156 (inactive).
As for CCUUGCAGCAUCAGGACUUTT against Ascl2, the figure is 4.06 (active).
For CCUCUGUCUGCUAAUAAGATT against R3hdm4, the z-score was 1.01 (inactive).
On to GGCAGUCUUAUAAUUCAUCTT against Zfp944, for which the z-score is -1.08 (inactive).
With GGAAUAUUCUCUCAUCACATT against Mmachc the figure was -2.07 (active); with GCGAAUAUCCAACCUAUCUTT against Itgb7, -0.687 (inactive); with GGAGGCAGCCAAAGAAAACTT against Bmp8a, 0.462 (inactive).
As for GGACAAGAAAAAGGAUUAGTT against Clptm1, the figure is -0.414 (inactive); as for GGACAAAAGAUUCUUCAUCTT against Map1b, 2.93 (active); as for GGAUGAAGAAGAUGAAGAUTT against Prepl, -2.62 (active).
With CCUAUUUUAACCUUACGUGTT against Bdh1 the figure was -0.443 (inactive).
Consider CCAGAUGUCGGCAGAUAACTT against Pold4, for which the z-score is 0.446 (inactive).
As for CCUAAGGAGACACGAAGCCTT against Cfp, the figure is -0.119 (inactive).
With CGCUGCUUUUCCUAGCAGATT against Orai1 the figure was 0.194 (inactive).
For the sequence GGCAUGAUGCUGAUCAUUCTT against Olfr1100, the z-score was -0.0763 (inactive).
As for CCAAAUUAUCACCCUGUUCTT against Olfr763, the figure is -0.0232 (inactive); as for GGAGCACUUUGUAUGGAACTT against Ube2q2, 2.97 (active).
With GGCUUGAUUGCAUCUUUAUTT against Ebpl the figure was -0.765 (inactive).
As for GCACGGAGCCAAAUAAUCUTT against Rpl28, the z-score is 2.07 (active).
As for GGAGAGGGUCUUAGUCAGATT against Wasf1, the figure is 0.802 (inactive); as for GUGGGAUUCCAGUAGAAAUTT against Olfr1116, 0.559 (inactive); as for GCAAUGGACUACUGCUGCUTT against Olfr704, -2.26 (active).
With GCUAGAUGCUAUGAAGCGATT against Ap3b1 the figure was -0.406 (inactive).
As for GGGCUUCACCCUCAUACAATT against Pirt, the figure is 2.26 (active).
In the case of CCCAAUUUGGAGCUAUCAGTT against Cwh43, the z-score is -0.89 (inactive).
With GGACCAUCCCUGUUUUAUATT against Ifrd2 the figure was -0.0712 (inactive).
With GGAAAGUGUUGUCAAAAGATT against Olfr125 the figure was -0.386 (inactive).
GGGUGUGAGGGAUUUCAUCTT against Ndufa2: the z-score is 2.22 (active).
As for GGUGAUGAAAUUUAUUGAGTT against Gpn1, the figure is -0.127 (inactive).
As for GCCCAUUGAGUUUGAUUCATT against Itgav, the figure is 1.57 (inactive); as for GCAGUUGAGUCCACCUCAATT against Ccdc187, 2.18 (active); as for GCAUUUCACCUGGAGCCUUTT against Zfp108, -1.11 (inactive).
As for GGACCAUGGAUAUUUAAAGTT against Mafk, the figure is -0.297 (inactive); as for CCGGAGUGACCAUAUUCGUTT against Fgr, -0.446 (inactive); as for GGAUUUUACAGUUUUUGGATT against Pccb, 1.01 (inactive).
GGGCAAUUUGGACUGUUUUTT against Jam3: the z-score was -0.973 (inactive).
With GGAACAAUUUGAUCCAGCATT against Mbnl2 the figure was -1.67 (inactive).
With CCGGAUGGGAAUCGCUAAATT against Slc22a13b the figure was 2.17 (active); with GGCCAAUAGGACAUAUCUATT against Qprt, -0.443 (inactive).
As for GGUCUUCUUCGUGUUCAUCTT against Olfr281, the figure is -0.0815 (inactive).
Turning to GGAACCUGAAAAUGUAUGUTT against Cxcl10, the z-score was 0.988 (inactive).
With GGGAUCCUCUUGACAUUCCTT against Epdr1 the figure was 3.87 (active).
Regarding GGAAAUCAGAAUUCCAAAATT against Cntn6, the z-score is 1.56 (inactive).
With CCAGCCAUAUCAACCGUAUTT against Lzts3 the figure was 0.084 (inactive).
CCGGUUGAGUUCACAGAAUTT against Atad3aos: the z-score is -2.44 (active).
“GGCAAAAAGGCAGUAGCCATT against Ncl”: the z-score is 0.644 (inactive).
For the sequence GGCGAUUUACAAGCUGAAGTT against Guca1b, the z-score is 0.566 (inactive).
With GCGUCAAAAUUAUCCGAAATT against Trnau1ap the figure was 0.124 (inactive); with GGAUUAGACUGUCUUCAGCTT against Rnf144a, -0.496 (inactive); with GGUUCACCUGGAUUCUGCATT against Clasrp, -2.1 (active).
Turning to GGAUUCUGAGAAAUCAAGATT against Serpinb12, the z-score is -0.376 (inactive).
